# The full data set covers some 8,800 targets. This sample favours those with a hit. About 0.5% of all pairs of compound and target were hits. Unmarked numbers belong to inactive results.
# Columns and labels:
# Experiment in all cases: log2 fold change, soluble protein after heating vs DMSO (PISA); higher = thermal stabilisation; K562 lysate, 10 uM; active = over 0.2 and 3.5 SD of the protein, either way, in both replicates (recomputed)
# lapatinib = compound: CS(=O)(=O)CCNCc1ccc(-c2ccc3ncnc(Nc4ccc(OCc5cccc(F)c5)c(Cl)c4)c3c2)o1 [lapatinib]
# In short: (§1)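 Dounce homogenisation of K562 pellets in PBS pH 7.4 with 1 mM MgCl2 produced a crude extract, used at 1 mg/mL protein. Exposure to 10 μM compound lasted 30 min, and aliquots were then heated for 3 min across 48°C-58°C, pooled and brought to 0.5% NP-40 at 4°C. The supernatant after 21,000xg for 90 min was quantified by TMTpro 16plex LC-MS/MS with channel sums equalised. Duplicate values are given as log-two fold change in thermal stability relative to solvent controls.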
# pictilisib = compound: CS(=O)(=O)N1CCN(Cc2cc3nc(-c4cccc5[nH]ncc45)nc(N4CCOCC4)c3s2)CC1 [pictilisib]
# In short: as §1
# crizotinib = compound: C[C@@H](Oc1cc(-c2cnn(C3CCNCC3)c2)cnc1N)c1c(Cl)ccc(F)c1Cl [crizotinib]
# In short: as §1
# [1] = compound: C[C@H](C1=CC=C(C=C1)C(=O)NC2=C3C=CNC3=NC=C2)N
# In short: as §1
# duvelisib = compound: C[C@H](Nc1ncnc2nc[nH]c12)c1cc2cccc(Cl)c2c(=O)n1-c1ccccc1 [duvelisib]
# In short: as §1
# gandotinib = compound: Cc1cc(Nc2cc(CN3CCOCC3)c3nc(C)c(Cc4ccc(Cl)cc4F)n3n2)n[nH]1 [gandotinib]
# In short: as §1
# tozasertib = compound: Cc1cc(Nc2cc(N3CCN(C)CC3)nc(Sc3ccc(NC(=O)C4CC4)cc3)n2)n[nH]1 [tozasertib]
# In short: as §1
# doramapimod = compound: Cc1ccc(-n2nc(C(C)(C)C)cc2NC(=O)Nc2ccc(OCCN3CCOCC3)c3ccccc23)cc1 [doramapimod]
# In short: as §1
# bafetinib = compound: Cc1ccc(NC(=O)c2ccc(CN3CC[C@H](N(C)C)C3)c(C(F)(F)F)c2)cc1Nc1nccc(-c2cncnc2)n1 [bafetinib]
# In short: as §1
# [2] = compound: Cc1cccc(CC(=O)N2CCc3c2ccc(-c2cn(C)c4ncnc(N)c24)c3F)n1
# In short: as §1
# nilotinib = compound: Cc1cn(-c2cc(NC(=O)c3ccc(C)c(Nc4nccc(-c5cccnc5)n4)c3)cc(C(F)(F)F)c2)cn1 [nilotinib]
# In short: as §1
# [3] = compound: Cc1nc(Nc2n[nH]c3c2CN(C(=O)N[C@H](CN(C)C)c2ccccc2)C3(C)C)c2sccc2n1
# In short: as §1
# dasatinib = compound: Cc1nc(Nc2ncc(C(=O)Nc3c(C)cccc3Cl)s2)cc(N2CCN(CCO)CC2)n1 [dasatinib]
# In short: as §1
# [4] = compound: Cc1ncc(-c2ccnc(Nc3ccc(S(C)(=O)=O)cc3)n2)n1C(C)C
# In short: as §1
# [5] = compound: Cn1cc(-c2ccc3c(c2)CCN3C(=O)Cc2cccc(C(F)(F)F)c2)c2c(N)ncnc21
# In short: as §1
# quisinostat = compound: Cn1cc(CNCC2CCN(c3ncc(C(=O)NO)cn3)CC2)c2ccccc21 [quisinostat]
# In short: as §1
# tipifarnib = compound: Cn1cncc1[C@@](N)(c1ccc(Cl)cc1)c1ccc2c(c1)c(-c1cccc(Cl)c1)cc(=O)n2C [tipifarnib]
# In short: as §1
# [6] = compound: NC(=O)Nc1cc(-c2cccc(F)c2)sc1C(=O)N[C@H]1CCCNC1
# In short: as §1
# [7] = compound: NC(=O)c1cnc(N[C@@H]2CCCC[C@@H]2N)nc1Nc1cccc(-n2nccn2)c1
# In short: as §1
# [8] = compound: NC1(c2ccc(-c3nc4ccn5c(=O)[nH]nc5c4cc3-c3ccccc3)cc2)CCC1
# In short: as §1
# UniProt Q86UV5, sequence (Q86UV5 whole entry, looked up): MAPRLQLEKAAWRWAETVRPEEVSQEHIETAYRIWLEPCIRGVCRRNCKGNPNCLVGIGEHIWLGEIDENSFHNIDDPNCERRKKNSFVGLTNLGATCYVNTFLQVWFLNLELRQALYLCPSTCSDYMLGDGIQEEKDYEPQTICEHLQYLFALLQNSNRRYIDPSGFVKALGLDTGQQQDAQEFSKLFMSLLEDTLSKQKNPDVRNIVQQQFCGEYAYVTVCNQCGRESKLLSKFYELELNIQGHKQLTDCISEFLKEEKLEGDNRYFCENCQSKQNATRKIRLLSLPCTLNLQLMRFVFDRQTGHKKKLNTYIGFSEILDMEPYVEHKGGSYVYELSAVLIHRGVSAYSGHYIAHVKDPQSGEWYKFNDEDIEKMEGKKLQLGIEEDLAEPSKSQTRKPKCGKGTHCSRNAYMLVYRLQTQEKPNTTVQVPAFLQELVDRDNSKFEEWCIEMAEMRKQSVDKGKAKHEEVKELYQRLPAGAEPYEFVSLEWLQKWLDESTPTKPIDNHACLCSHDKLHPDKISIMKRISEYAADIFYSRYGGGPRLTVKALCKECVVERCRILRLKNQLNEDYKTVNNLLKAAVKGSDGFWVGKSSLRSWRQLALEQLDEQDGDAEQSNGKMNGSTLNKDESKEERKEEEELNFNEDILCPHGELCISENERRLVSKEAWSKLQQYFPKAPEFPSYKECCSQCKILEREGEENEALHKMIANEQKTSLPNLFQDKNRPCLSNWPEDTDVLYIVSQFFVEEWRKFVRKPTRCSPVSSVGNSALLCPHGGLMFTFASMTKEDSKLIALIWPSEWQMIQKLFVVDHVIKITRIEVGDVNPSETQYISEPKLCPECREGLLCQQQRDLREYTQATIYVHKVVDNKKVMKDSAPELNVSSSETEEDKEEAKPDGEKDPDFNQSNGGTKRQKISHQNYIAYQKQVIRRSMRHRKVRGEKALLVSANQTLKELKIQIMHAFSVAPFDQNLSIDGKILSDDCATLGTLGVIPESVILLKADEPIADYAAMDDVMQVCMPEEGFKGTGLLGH
# UniProt Q86T24, sequence (Q86T24 whole entry, looked up): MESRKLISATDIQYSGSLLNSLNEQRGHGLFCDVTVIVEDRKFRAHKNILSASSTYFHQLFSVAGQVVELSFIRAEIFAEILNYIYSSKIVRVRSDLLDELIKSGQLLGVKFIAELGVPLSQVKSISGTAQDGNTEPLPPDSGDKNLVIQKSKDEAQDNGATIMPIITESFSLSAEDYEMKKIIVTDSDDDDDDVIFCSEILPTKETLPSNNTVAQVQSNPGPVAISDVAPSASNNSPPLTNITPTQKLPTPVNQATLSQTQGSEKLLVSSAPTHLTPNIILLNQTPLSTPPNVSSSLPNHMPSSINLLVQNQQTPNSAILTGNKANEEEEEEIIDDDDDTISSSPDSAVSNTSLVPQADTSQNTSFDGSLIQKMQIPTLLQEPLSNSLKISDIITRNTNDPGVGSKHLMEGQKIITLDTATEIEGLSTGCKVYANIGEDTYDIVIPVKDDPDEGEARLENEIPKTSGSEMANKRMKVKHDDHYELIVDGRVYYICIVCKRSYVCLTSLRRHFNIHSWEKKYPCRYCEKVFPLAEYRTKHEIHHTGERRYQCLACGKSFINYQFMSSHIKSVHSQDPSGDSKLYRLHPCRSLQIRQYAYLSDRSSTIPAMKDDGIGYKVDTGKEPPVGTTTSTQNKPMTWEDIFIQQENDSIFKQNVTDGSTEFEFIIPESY
# UniProt Q9HAV4, sequence (Q9HAV4 whole entry, looked up): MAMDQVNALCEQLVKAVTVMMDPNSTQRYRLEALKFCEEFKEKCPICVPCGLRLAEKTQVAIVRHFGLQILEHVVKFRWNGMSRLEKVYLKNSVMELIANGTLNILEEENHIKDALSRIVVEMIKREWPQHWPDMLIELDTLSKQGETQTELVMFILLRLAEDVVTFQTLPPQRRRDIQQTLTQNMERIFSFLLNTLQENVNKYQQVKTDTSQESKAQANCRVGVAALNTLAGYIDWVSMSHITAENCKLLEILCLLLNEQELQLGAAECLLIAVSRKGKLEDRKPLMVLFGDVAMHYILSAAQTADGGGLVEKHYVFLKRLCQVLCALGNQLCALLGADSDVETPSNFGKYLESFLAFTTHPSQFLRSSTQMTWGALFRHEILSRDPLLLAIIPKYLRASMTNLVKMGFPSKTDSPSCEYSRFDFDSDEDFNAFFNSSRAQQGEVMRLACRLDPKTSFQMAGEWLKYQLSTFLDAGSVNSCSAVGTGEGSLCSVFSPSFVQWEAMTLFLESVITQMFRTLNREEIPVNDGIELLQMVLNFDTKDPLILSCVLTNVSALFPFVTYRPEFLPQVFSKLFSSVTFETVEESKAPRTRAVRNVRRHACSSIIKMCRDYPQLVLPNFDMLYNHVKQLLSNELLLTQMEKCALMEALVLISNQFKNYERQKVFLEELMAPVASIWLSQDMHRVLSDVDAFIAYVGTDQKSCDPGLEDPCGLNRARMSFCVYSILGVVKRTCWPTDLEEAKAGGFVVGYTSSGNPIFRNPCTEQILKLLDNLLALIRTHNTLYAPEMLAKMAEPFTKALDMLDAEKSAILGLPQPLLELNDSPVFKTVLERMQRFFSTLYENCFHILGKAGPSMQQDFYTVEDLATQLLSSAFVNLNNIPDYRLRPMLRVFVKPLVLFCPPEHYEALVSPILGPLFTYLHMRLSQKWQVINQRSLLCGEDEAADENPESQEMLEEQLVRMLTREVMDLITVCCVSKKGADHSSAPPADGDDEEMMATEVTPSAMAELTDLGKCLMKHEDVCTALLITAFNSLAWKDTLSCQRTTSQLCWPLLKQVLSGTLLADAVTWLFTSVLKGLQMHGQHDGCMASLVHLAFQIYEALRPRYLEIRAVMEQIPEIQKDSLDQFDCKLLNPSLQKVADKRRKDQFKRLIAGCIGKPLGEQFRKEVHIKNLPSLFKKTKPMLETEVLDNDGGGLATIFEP
# UniProt Q8NI36, sequence (Q8NI36 whole entry, looked up): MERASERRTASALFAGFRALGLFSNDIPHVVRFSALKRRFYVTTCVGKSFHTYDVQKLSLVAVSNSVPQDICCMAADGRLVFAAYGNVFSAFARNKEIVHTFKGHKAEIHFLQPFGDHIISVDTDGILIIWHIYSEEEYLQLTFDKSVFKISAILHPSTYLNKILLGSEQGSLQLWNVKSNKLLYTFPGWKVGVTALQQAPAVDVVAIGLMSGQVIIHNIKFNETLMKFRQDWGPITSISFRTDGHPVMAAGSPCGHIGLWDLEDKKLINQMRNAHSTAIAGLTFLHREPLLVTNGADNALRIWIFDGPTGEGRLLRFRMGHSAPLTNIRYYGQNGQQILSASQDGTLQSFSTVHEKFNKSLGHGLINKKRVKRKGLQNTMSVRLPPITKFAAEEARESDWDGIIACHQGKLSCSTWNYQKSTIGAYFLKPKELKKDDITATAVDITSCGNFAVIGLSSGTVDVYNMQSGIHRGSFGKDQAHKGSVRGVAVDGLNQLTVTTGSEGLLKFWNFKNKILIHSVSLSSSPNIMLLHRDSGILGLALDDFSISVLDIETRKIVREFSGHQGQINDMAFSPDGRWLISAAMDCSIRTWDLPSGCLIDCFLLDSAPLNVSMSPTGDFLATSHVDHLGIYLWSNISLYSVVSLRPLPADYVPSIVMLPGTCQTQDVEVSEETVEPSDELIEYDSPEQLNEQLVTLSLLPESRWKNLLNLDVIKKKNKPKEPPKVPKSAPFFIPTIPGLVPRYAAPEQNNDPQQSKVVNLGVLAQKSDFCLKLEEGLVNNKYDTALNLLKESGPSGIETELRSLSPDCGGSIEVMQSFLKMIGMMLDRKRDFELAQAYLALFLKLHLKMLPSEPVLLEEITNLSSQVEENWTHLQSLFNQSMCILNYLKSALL
# UniProt P27348, sequence (P27348 whole entry, looked up): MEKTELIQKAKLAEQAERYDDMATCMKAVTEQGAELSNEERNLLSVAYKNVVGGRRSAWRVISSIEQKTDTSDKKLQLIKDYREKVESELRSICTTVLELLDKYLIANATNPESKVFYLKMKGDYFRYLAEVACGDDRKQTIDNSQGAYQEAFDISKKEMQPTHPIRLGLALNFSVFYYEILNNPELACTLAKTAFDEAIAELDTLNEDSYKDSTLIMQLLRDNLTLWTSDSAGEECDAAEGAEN
# UniProt Q9P1Q0, sequence (Q9P1Q0 whole entry, looked up): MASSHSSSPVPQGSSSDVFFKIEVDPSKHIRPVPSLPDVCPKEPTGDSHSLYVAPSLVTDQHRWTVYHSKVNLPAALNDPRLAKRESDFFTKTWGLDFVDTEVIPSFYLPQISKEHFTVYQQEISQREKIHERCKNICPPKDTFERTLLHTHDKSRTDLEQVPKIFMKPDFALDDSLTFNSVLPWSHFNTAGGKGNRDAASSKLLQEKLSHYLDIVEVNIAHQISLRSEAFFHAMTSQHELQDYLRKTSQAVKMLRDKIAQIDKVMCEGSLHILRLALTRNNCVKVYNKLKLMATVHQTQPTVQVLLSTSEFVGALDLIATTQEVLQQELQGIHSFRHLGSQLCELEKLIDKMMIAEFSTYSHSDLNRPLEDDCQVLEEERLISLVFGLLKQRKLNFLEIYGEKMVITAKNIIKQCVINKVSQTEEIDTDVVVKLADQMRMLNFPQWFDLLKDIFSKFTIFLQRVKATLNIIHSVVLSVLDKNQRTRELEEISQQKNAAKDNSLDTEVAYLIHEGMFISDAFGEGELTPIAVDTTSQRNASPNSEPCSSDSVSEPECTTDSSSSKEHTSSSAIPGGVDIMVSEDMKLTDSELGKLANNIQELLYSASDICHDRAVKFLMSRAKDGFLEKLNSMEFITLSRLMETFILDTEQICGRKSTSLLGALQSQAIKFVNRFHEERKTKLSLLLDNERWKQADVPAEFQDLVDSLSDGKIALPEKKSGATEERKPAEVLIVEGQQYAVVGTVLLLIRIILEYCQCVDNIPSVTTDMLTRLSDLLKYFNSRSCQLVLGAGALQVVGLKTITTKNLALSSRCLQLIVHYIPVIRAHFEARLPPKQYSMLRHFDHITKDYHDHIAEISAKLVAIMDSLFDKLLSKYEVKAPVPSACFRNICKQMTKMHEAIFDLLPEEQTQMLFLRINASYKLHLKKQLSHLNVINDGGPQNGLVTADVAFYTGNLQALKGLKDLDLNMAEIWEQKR
Target,log2 fold change (lapatinib),log2 fold change (pictilisib),log2 fold change (crizotinib),log2 fold change [1],log2 fold change (duvelisib),log2 fold change (gandotinib),log2 fold change (tozasertib),log2 fold change (doramapimod),log2 fold change (bafetinib),log2 fold change [2],log2 fold change (nilotinib),log2 fold change [3],log2 fold change (dasatinib),log2 fold change [4],log2 fold change [5],log2 fold change (quisinostat),log2 fold change (tipifarnib),log2 fold change [6],log2 fold change [7],log2 fold change [8]
USP48 (UniProt Q86UV5),-0.05,0.037,0.13,-0.577 (active),-0.022,0.068,0.035,-0.181,-0.134,0.182,-0.016,-0.045,-0.016,-0.032,0.005,0.19,0.033,-0.077,0.005,-0.012
WDR36 (UniProt Q8NI36),0.013,-0.008,-0.02,0.024,0.016,-0.097,0.017,0.061,0.005,-0.004,0.003,-0.015,0.012,0.002,0.025,-0.014,-0.002,0.03,-0.004,-0.01
WRB (UniProt O00258),-0.067,-0.118,0.034,-0.138,0.006,0.348 (active),-0.033,-0.074,-0.017,0.339,0.06,-0.017,-0.014,0.183,0.082,0.015,-0.044,-0.005,0.071,0.024
WDR62 isoform 4 (UniProt O43379),-0.025,0.028,-0.048,-0.021,0.006,-0.032,0.034,0.038,-0.05,0.08,-0.001,0.003,-0.026,0,0.022,-0.103,-0.051,0.031,-0.02,-0.031
YLPM1 (UniProt P49750),0.031,-0.019,0.064,0.147,0.009,-0.067,0.017,-0.042,-0.09,-0.054,-0.023,-0.192,0.018,-0.384 (active),0.021,-0.015,-0.011,0.033,0.041,-0.013
ZBTB33 (UniProt Q86T24),0.047,0.149,-0.111,-0.165,-0.041,0.028,0.048,0.022,0.046,0.048,-0.009,0.084,-0.06,-0.052,0.029,-0.08,-0.083,0.133,0,-0.035
VAV1 (UniProt P15498),0,0.012,-0.059,-0.057,0.071,-0.02,0.011,-0.044,-0.087,0.066,0.022,-0.031,0.007,0.009,0.04,0.022,0,-0.018,0.007,-0.054
WDR7 (UniProt Q9Y4E6),-0.029,-0.037,-0.058,-0.076,-0.008,0.014,-0.012,0.043,-0.04,0.085,0.001,-0.018,-0.088,-0.011,0.003,-0.016,-0.032,0.014,0.007,-0.03
ZNF598 isoform 3 (UniProt Q86UK7),0.027,0.005,0.006,-0.01,-0.01,0.023,0.048,0.024,-0.012,0.015,-0.004,-0.022,-0.063,0.031,0.032,-0.023,-0.019,0.01,0.011,0.029
VPS39 (UniProt Q96JC1),-0.018,-0.018,-0.066,0.603 (active),0.015,-0.169,0.021,0.015,-0.045,-0.229,0.03,-0.008,-0.044,0.024,-0.003,-0.046,0.002,0.005,-0.008,-0.003
VPS54 (UniProt Q9P1Q0),-0.018,0.068,-0.296,-0.263,-0.012,0.399,0.047,0.066,0.431,0.395,0.013,-0.041,-0.112,0.205,0.146,-0.409 (active),-0.111,0.065,0.089,-0.121
WDR24 (UniProt Q96S15),-0.004,0.104,-0.006,-0.072,0.004,0.072,0.065,-0.166,-0.134,0.125,0.124,-0.09,-0.072,0.05,-0.022,-0.013,-0.096,0.038,0.04,-0.002
VARS (UniProt P26640),-0.017,-0.027,-0.068,-0.004,0.002,-0.092,-0.021,0.022,-0.012,0.029,-0.012,-0.004,-0.072,0,0.06,-0.021,0.012,0.045,0.001,-0.028
XPO5 (UniProt Q9HAV4),-0.042,0,-0.085,-0.041,-0.017,-0.14,0.013,-0.008,-0.006,0.049,-0.025,-0.016,-0.068,0.013,0.005,-0.092,-0.015,0.029,0.023,-0.024
YWHAQ (UniProt P27348),0.001,0.038,0.07,0.466 (active),-0.012,-0.089,-0.024,-0.043,-0.043,-0.095,-0.008,-0.005,0.04,0.037,0.011,0.095,0.019,-0.023,-0.035,0.014
ZMYM4 (UniProt Q5VZL5),-0.022,0.037,-0.009,-0.07,-0.007,0.004,0.028,0.031,0.008,0.042,-0.016,0.003,-0.001,-0.005,-0.061,-0.028,-0.051,0.067,0.021,-0.003

# — the supplement of paper PMC10849652
